mHTT-CaM PPI inh – mHTT-calmodulin interaction abrogation. AlphaScreen His-mHTT/GST-CaM binding, luminescence. inhibition, % at 15 µM. 190,000 tested, 3.6% active. AID 1671202
Pf apPOL inh – Pf-apPOL DNA polymerase inhibition. Recombinant Pf-apPOL, molecular beacon fluorescence, 1.5 h. inhibition, % at 10 µM. 210,000 tested, 0.25% active. AID 1794808
A number is an active result; n = inactive; x = no result shown. Most compounds without a hit are left out; they make up all but 3.5% or so of the library. Rule as the data show it: active = inhibition above about 50%; inactive = the rest.

SMILES	mHTT-CaM PPI inh	Pf apPOL inh
COc1cccc(CNc2ccc(OC(F)(F)F)cc2)c1O	n	n
Cc1ccc(-n2nc3cc(N)c(Cl)cc3n2)cc1	59	n
NNc1ncnc2sc3c(c12)CCC3	100	n
CS(=O)(=O)Nc1cccc2cccnc12	n	n
Cc1ccnc(NC(c2ccc(N(C)C)cc2)c2ccc3cccnc3c2O)c1 (stereo unspecified)	100	n
CC(C)C(=O)NC(c1ccc(Cl)cc1)c1ccc2cccnc2c1O (stereo unspecified)	94.6	n
O=c1[nH]c(O)c(C=C2C=Nc3ccccc32)[nH]1	x	n
Cc1cccc(N2CCN(C(=O)c3ccc(Cn4cncn4)cc3)CC2C)c1 (stereo unspecified)	n	n
COc1cc(OC)cc(C(=O)N=c2sc3cc(F)ccc3n2C)c1	n	n
O[C@@H]1CN(CC2CCCCC2)[C@@H](c2ccccc2)C[C@H]1n1cc(C2CC2)nn1	n	n
CCCCCC(=O)Nc1ncc2c(n1)CC(c1cc(OC)c(OC)c(OC)c1)CC2=O (stereo unspecified)	n	82
CC1CCN(CC(O)COCC23CC4CC(CC(C4)C2)C3)CC1 (stereo unspecified)	n	n
O=C(Nc1ccccc1[N+](=O)[O-])c1ccc(Br)c(S(=O)(=O)Nc2ccccc2)c1	n	n
COc1ccc(-n2nc3c(c2NC(=O)c2cc(Cl)ccc2OC)CS(=O)(=O)C3)cc1	n	n
O=S(=O)(NCc1ccccc1)c1ccc2[nH]c3c(c2c1)CCCCC3	57	n
CSc1ccc(N2CC(c3nnc(NC(=O)c4cccs4)o3)CC2=O)cc1 (stereo unspecified)	64	n
COc1ccc(N2CCN(C(=O)c3ccnc(-c4cccs4)c3)CC2)cc1	50.0	n
CC(=O)NC1=C(N2CCN(c3ccccc3)CC2)C(=O)c2ccccc2C1=O	n	n
CCN(CC)Cc1c(O)ccc2c1OC(=Cc1ccccc1C)C2=O	n	n
CCN(Cc1ccccc1)C(=O)c1cc2cc3ccc(OC)cc3nc2s1	n	n
CS(=O)(=O)N1CCc2cc(NC(=O)Nc3ccc(Cl)cc3F)ccc21	n	n
COc1ccc(C(=O)Nc2ccccc2C(=O)Nc2ccccc2C(=O)O)cc1	84	n
Cn1nc(C(=O)NCc2ccc(Cl)cc2)c2c1CCN(C(=O)c1cccc(F)c1)C2	n	n
CCOc1ccccc1Oc1coc2cc(OCC(=O)O)ccc2c1=O	n	n
COc1cccc(-n2ccnc(NC(=O)c3cccc(F)c3)c2=O)c1	n	n
SMILES	mHTT-CaM PPI inh	Pf apPOL inh
O=C(Cc1c(C(=O)O)[nH]c2ccc(Cl)cc12)NC1CC1	n	n
Cc1ccccc1N1C(=O)NC(=O)/C(=C\c2cn(CC(=O)Nc3ccccc3)c3ccccc23)C1=O	64	n
Cn1cc(CC(=O)Nc2ccc(Oc3ccccc3)cc2)c2ccccc21	n	n
O=C(NCc1ccccc1F)C1CCN(c2cncnc2N2CCCCC2)CC1	n	n
Clc1ccc(CN2CCc3nc(N4CCN(c5ccccc5)CC4)ncc3C2)cc1	n	n
CN(C)S(=O)(=O)Nc1ccc(Cc2ccncc2)cc1	n	n
NC1=NC(c2ccc(Cl)cc2)=CC(c2ccc(F)cc2)S1 (stereo unspecified)	68	x
Cc1ccc(-c2csc(Nc3ccc(Oc4ccccc4)cc3)n2)cc1	68	n
COc1cc(C=C2Oc3c(ccc4c3CN(c3ccccc3F)CO4)C2=O)cc(OC)c1OC	n	n
Cc1ccc(C)n1-c1ccc(C(=O)O)cc1O	n	n
Cc1noc(C2CN(C(=O)Nc3cc(F)cc(F)c3)CC23CCOCC3)n1 (stereo unspecified)	n	n
CS(=O)(=O)N1CCN(c2ccc([N+](=O)[O-])c(SCc3ccco3)c2)CC1	n	n
COc1ccccc1CN1Cc2cccc3c2[C@@H](CC1=O)[C@H](O)[C@H](O)C3	n	n
O=C1CSC(c2cc3c(cc2Br)OCO3)N1c1ccccc1F (stereo unspecified)	n	n
CS(=O)(=O)N(Cc1ccc(C(=O)NCCSc2ccccn2)cc1)c1ccccc1	n	n
CC1(C)Oc2ccc(Cl)cc2C2CC(c3ccc(F)cc3)=NN21 (stereo unspecified)	n	n
CCCN1C(=O)Cc2cc(C(=O)N3CCOCC3)ccc21	n	n
Nc1nc2ccccc2n1Cc1ccccc1	n	n
Oc1ccccc1-c1nc2ccccc2[nH]1	65	n
COc1ccccc1CNc1ccccc1	n	n
COc1ccc(C(CC(=O)N2CCCCC2)c2c(OC)cc(OC)c3ccc(=O)oc23)cc1 (stereo unspecified)	n	n
COc1ccc(C2/C=C\CN(C(=O)Nc3ccccc3-c3ccccc3)CC(=O)N2Cc2ccc(F)cc2)cc1 (stereo unspecified)	60.3	n
CSCCC(C(=O)O)n1c(O)c(C2=c3cc(Br)ccc3=NC2=O)sc1=S (stereo unspecified)	51	x
CC(CNC(=O)c1cncc(O)c1)NC(=O)c1cncc(O)c1 (stereo unspecified)	n	n
c1ccc(OCCOc2ccc(-c3cc(C4CCNCC4)[nH]n3)cc2)cc1	62	n
SMILES	mHTT-CaM PPI inh	Pf apPOL inh
Cc1ccc(C(=O)N2CCCCC2CCN(C)C)s1 (stereo unspecified)	n	n
COCc1[nH]nc2c1C(c1cc(OC)c(OC)c(OC)c1)C(C#N)=C(N)O2 (stereo unspecified)	n	n
COc1ccc(-c2nc3cccnc3n2C2CCN(C(=O)CCc3ccccc3)C2)cc1 (stereo unspecified)	86	n
c1ccc(-c2csc(Nc3ncccn3)n2)nc1	98.0	n
CCCCC1(C)OC(=O)C(=Cc2ccc(-c3cc(C(=O)O)ccc3C)o2)C(=O)O1 (stereo unspecified)	n	n
C#CCN(C)C(=O)c1ccc(-c2ccc(OCC)cc2)s1	n	n
O=C1Nc2ccc(Br)cc2/C1=C/c1ccc(Br)cc1	n	n
Cc1cc(OCC(=O)Nc2ccccc2F)nc(N2CCCC2)n1	n	n
CCN(CC)Cc1c(O)ccc2c1OC(=Cc1ccccc1OC)C2=O	n	n
O=C(c1ccc(F)cc1)N1CCC(n2c(-c3ccco3)nc3cccnc32)C1 (stereo unspecified)	n	n
CC12CCC(C1)C(C)(C)C2OCC(O)CN1CCN(c2cccc(C(F)(F)F)c2)CC1 (stereo unspecified)	65	n
COc1ccc(-c2csc(Nc3ccc(C)cn3)n2)cc1	n	n
COCCN=C1Nc2ccccc2NC12CCCN(C(=O)Cc1c[nH]c3ccccc13)C2 (stereo unspecified)	n	n
CN(C)c1cccc(OCc2noc(-c3ccccc3Cl)n2)c1	68	n
O=[N+]([O-])c1cc2c(cc1C1N(Cc3ccccc3)CCN1Cc1ccccc1)OCO2	60.0	n
COc1ccc(NC(=O)C2CCCN(c3nnc4ccccn34)C2)cc1F (stereo unspecified)	n	n
Cn1nc(C(=O)NCc2ccccc2)c2c1CCN(C(=O)c1c(F)cccc1F)C2	n	n

Compound activity deposited in PubChem BioAssay by University of Kansas High Throughput Screening Laboratory.
